An excerpt weighted towards active compounds, which were near 10% of everything screened.
FLuc inh = Firefly luciferase inhibition profiling of diverse chemical library using quantitative high-throughput screening; purified P. pyralis luciferase, luminescence, biochemical; Potency, µM (top dose mostly 115 µM), most hits filed as inhibitors; 76,000 tested, 2.5% active; further: nearly all actives have a fitted effect of over 65% in size
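Purified P. pyralis luciferase (10nM final) in 50mM Tris acetate pH 7.5, 10mM Mg acetate, 0.01% Tween-20, 0.05% BSA with 10uM D-luciferin and 10uM ATP. Compounds titrated qHTS. Luminescence imaged on CCD.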
NPR1 antag = Natriuretic polypeptide receptor (hNpr1) antagonism - Primary qHTS; HEK293 hNpr1 GloSensor cGMP, ANP-stimulated luminescence; Potency, µM (series often up to 46.3 µM), inactives show top-dose activity change, negative = inhibition, most hits filed as inhibitors; 76,000 tested, 1.6% active; calls by dose curve; further: nearly all actives have a fitted effect of over 60% in size
Target sequence (P16066 whole entry, looked up): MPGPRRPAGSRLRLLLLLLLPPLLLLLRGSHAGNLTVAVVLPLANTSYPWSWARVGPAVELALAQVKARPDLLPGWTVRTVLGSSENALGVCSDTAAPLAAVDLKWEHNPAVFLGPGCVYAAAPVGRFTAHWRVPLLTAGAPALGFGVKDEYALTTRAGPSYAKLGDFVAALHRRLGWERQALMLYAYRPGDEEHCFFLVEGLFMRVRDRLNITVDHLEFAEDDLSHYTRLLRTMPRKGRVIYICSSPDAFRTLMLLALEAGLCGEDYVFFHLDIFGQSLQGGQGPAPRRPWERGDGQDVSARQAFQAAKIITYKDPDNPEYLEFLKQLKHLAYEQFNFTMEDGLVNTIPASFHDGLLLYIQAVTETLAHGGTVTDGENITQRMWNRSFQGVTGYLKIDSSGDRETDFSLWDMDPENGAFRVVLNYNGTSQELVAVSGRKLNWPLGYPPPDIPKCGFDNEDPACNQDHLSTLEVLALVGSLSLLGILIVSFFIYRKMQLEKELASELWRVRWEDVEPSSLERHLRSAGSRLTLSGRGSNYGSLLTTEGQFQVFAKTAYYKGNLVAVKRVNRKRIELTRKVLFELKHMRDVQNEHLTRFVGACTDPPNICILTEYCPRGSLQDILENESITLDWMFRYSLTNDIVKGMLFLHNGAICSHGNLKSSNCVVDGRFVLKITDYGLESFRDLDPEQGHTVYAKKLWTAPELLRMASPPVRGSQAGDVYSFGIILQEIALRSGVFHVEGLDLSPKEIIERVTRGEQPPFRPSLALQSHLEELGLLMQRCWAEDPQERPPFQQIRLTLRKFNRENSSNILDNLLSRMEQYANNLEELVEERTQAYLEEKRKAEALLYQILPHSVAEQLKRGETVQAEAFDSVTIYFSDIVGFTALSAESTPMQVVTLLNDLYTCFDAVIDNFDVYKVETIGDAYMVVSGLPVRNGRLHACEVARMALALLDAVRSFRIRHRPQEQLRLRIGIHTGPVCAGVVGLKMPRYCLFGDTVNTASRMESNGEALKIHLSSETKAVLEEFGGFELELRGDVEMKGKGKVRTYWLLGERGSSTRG
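Compound pre-incubated 30 min at room temperature on GloSensor-loaded HEK293 cells stably carrying hNpr1 and the pGS-40F cGMP biosensor. Stimulation uses hNppA at 0.1 nM final; luminescence is taken at baseline and 20 min post-agonist.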
NIH3T3 tox = Cytotoxic Profiling in NIH 3T3 Cell Line of Diverse Libraries Using Quantitative High-Throughput Screening; NIH 3T3 viability, CellTiter-Glo ATP luminescence, 48-72 h; Potency, µM (titrated, usually from 96.7 µM), for inactives: at the top dose activity change, negative = cytotoxicity, most hits filed as inhibitors; 94,000 tested, 4.3% active; further: nearly all actives have a fitted effect of over 55% in size
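Cytotoxicity is measured as loss of cellular ATP: NIH 3T3 cells (400/well) are exposed to compound for 48 or 72 hr at 37 °C, then CellTiter-Glo luminescence is imaged after 10 min at room temperature.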
GPT2 inhibitor = Primary qHTS assay for inhibitors of Glutamate pyruvate transaminase 2 (GPT2). Alanine aminotransferase 2 (Homo sapiens), Q8TD30. Recombinant GPT2, coupled pyruvate oxidase/HRP Amplex Red fluorescence. Potency, µM (titrated, usually from 57.7 µM), for the others: at the top dose activity change, negative = inhibition, hits mostly inhibitors. 100,000 tested, 0.25% active. AID 1671188, 2021; further: nearly all actives have a fitted effect of over 60% in size
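Inhibition is scored from Amplex Red fluorescence generated when pyruvate oxidase and HRP act on pyruvate released by GPT2. Reactions contain 10ng/uL enzyme, 250uM a-KG and 2mM L-alanine and run 30 min at room temperature.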
HEK cytotox = Cytotoxic Profiling in HEK 293 Cell Line of Diverse Libraries Using Quantitative High-Throughput Screening. HEK 293 viability, ATP luminescence (CellTiter-Glo), 48-72 h. Potency, µM (doses to about 115 µM), without a hit: at the top dose activity change, negative = cytotoxicity, actives largely listed as inhibitors. 94,000 tested, 6.6% active. AID 1345083, 2018; further: nearly all actives have a fitted effect of over 60% in size
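qHTS cytotoxicity; HEK 293, 250 cells/well; compound pinned; 48 or 72 hr, 37 degree Celsius, 5% CO2, 95% humidity; CellTiter-Glo, 10 min RT; luminescence (ATP).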
Active calls of the source: *; i = inactive; ? = inconclusive; . = no result shown; ! = a repeat was not active; [ ] = dose if it differs, or a comment. Unless noted, the call rests on the fitted dose curve; in most records, active means well fitted curve in the direction sought with a large enough effect; inconclusive means small, poorly fitted or top-dose-only effect, or another doubt; inactive means no such curve, though single readings can be large; an effect the other way counts as inactive or inconclusive. On the % scale 0 is the no-effect control and ±100 the full control effect; potency means the concentration at half of the fitted maximal effect.

SMILES	FLuc inh	NPR1 antag	NIH3T3 tox	GPT2 inhibitor	HEK cytotox
COc1ccc2c(c1)CN(CC=C(C)C)C(=O)CCN2CC(O)COc1ccccc1 (stereo not given)	.	.	?	.	79µM*
Cc1ccc(-c2cccc(CN3CCCC3C(=O)NCC3CC3)c2)cc1Cl (stereo not given)	.	.	?	.	32µM*
COc1ccc(-c2cc(N3CCC(NC(=O)c4ccc(C)cc4)C3)n[nH]2)cc1 (stereo not given)	i	-2%	?	?	?
CCn1nc(C)c(-c2cc(C(=O)NCCc3noc(-c4ccccc4)n3)no2)c1C	?	0%	?	i	50µM*
CCC(=O)N1CCc2c(C(=O)NCc3cc(C)ccc3C)cccc21	i	3%	-11%	-5%	-29%
COc1cc(OC)c(C(=O)N2CCC3(CC2)[C@H](O)C[C@@H]3OC)cc1OC	i	2%	-1%	?	-15%
O=C(c1cnn2ccccc12)N1CCC(Cc2cccc(CO)c2)C1 (stereo not given)	?	7.1µM*	?	0%	?
O=C(NCc1cccs1)c1csc(N2CCN(c3ccc(F)cc3)CC2)n1	i	?	?	i	32µM*
C=CCNC(=O)c1cnn2cc(C)ccc12	?	0%[70.6 µM]	-25%[174 µM]	i	-6%[230 µM]
O=C(NC[C@H]1O[C@H](Cc2cc(-c3ccc(F)cc3)on2)CC[C@@H]1O)c1ccccc1F	22µM*	?	-26%[138 µM]	-2%[88.5 µM]	-30%[172 µM]
O=C1Nc2ccccc2C12CCN(S(=O)(=O)c1cccs1)C2 (stereo not given)	i	-4%[70.6 µM]	?	4%[88.5 µM]	89µM*
CCC(CC)CC1(C(=O)Nc2ccccc2SC(=O)C(C)C)CCCCC1	.	.	.	i	.
CC1=C[C@@H](CNCc2ccccn2)[C@H](C(C)C)C[C@H]1Cc1nnc(-c2ccccc2)o1	i	?	?	-5%[88.5 µM]	79µM*
O=C(NCc1cccc(F)c1)C1CCCCN1Cc1ccc(-c2cccs2)cc1 (stereo not given)	.	.	28µM*	-4%	20µM*
COc1ccc(CN(C(=O)c2ccco2)c2ccc(CC(=O)NCc3ccc(F)cc3)cc2)cc1	i	-17%	20µM*	i	?
CC(C)CC(=O)N1CCC(c2noc(-c3ccncc3)n2)C1 (stereo not given)	i	1%	-8%	-14%	1%
O=C(CN1C(=O)NC(c2ccccc2Cl)C2=C1COC2=O)Nc1cc(F)cc(F)c1 (stereo not given)	?	-20%	?	5%	?
CN(C)c1ccc(C(=O)NC2CCN(c3cc(-c4ccc(Cl)cc4)[nH]n3)CC2)cc1	i	-3%	-19%	i	?
COc1ccc(-c2cc(N3CCN(C(=O)c4cccc(OC)c4)CC3)n[nH]2)cc1	i	-4%	?	-3%	?
O=C(Nc1ccc2c(N3CCOCC3)ncnc2c1)c1ccc(F)c(Cl)c1	i	-1%	35µM*	1%	?
Cc1ccc(C2NC(=O)N(CC(=O)Nc3ccc(Br)c(C)c3)C3=C2C(=O)OC3)cc1 (stereo not given)	i	?	35µM*	2%	?
COc1cc(OC)cc(C(=O)N2CCC3(CC2)N=C(c2ccccc2)NO3)c1	i	1%	i	i	-5%
COc1ncccc1CN1CC[C@@H]2OCC(=O)N(c3ccccc3)[C@H]2CC1	i	-13%[70.6 µM]	-21%[138 µM]	-2%[88.5 µM]	?
O=C(Cc1cccc(Cl)c1)N1CCC(C(=O)N2CCC(N3Cc4ccccc4C3=O)CC2)CC1	.	.	?	2%	50µM*
O=C(c1cccc(F)c1)N1CCC2(CC1)N=C(c1ccc(Br)cc1)NO2	i	?	?	i	?
SMILES	FLuc inh	NPR1 antag	NIH3T3 tox	GPT2 inhibitor	HEK cytotox
Cc1nn2c(c1-c1ccccc1OCc1ccccc1)N(Cc1ccc(OCC(=O)O)cc1)CCC2	i	0%	25µM*	i	-14%
CCOC(=O)c1cccc(NC(=O)c2ccc3c(c2)N(CC)C2CCCCN2C3=O)c1 (stereo not given)	i	-28%	40µM*	i	40µM*
CC1=C[C@@H](CO)[C@H](C(C)C)C[C@H]1Cc1nnc(-c2ccncc2)o1	i	-15%[70.6 µM]	-25%[174 µM]	i	100µM*
CN1CCOc2c(C(=O)NCc3cccnc3)cc(-c3ccc(CO)cc3)cc21	i	-14%[70.6 µM]	?	-10%[88.5 µM]	?
CCc1cccc2c(C(CC(=O)NCCOC)c3ccc(OC)c(OC)c3)c[nH]c12 (stereo not given)	i	0%	-7%	i	-4%
CCS(=O)(=O)N1CCC(Cc2ccc(C(N)=O)cc2)CC1	i	0%	-11%	5%	2%
O=C(NCC1CCCCC1)C1CN(c2ccnc3ccnn23)C1	.	.	-27%	-2%	25µM*
CCc1cccc2c(C(CC(=O)N3CCc4ccccc4C3)c3cccc4c3OCO4)c[nH]c12 (stereo not given)	i	-10%	18µM*	i	?
CCCc1cc(C(=O)N2CCCC3(CCC(=O)N(CCOC)C3)C2)cs1 (stereo not given)	i	3%	-10%	-1%[11.5 µM]	-2%
COc1cccc(C(=O)Nc2cccc(-c3nnc4n3CCCC4)c2)c1	i	-5%	-16%	4%	-23%
CC1(C)[C@H]2CC[C@@H](CNC(=O)c3ccc4ccccc4n3)[C@@H]1C2	i	0%[70.6 µM]	89µM*	-10%[88.5 µM]	?
CN(CC1(C)CCOCC1)C(=O)c1cccs1	?	-9%	i	-14%	13%
CCC1Oc2ccc(NC(=O)Cc3ccc(F)cc3)cc2CN(Cc2ccc(Cl)cc2)C1=O (stereo not given)	i	-19%	10µM*	4%	?
Cc1ccc(C(=O)N2CCC(n3cc(-c4nc(-c5ccccc5)no4)nn3)C2)cc1C (stereo not given)	32µM*	2µM*	?	i	45µM*
CC(C)CNC(=O)N1CCCC(c2nc(CCOc3ccc(F)cc3)no2)C1 (stereo not given)	i	-20%	?	i	40µM*
COc1ccc(-c2cccc(C(=O)NCC(F)F)c2)nn1	.	.	-21%[138 µM]	.	-7%[172 µM]
Cc1ccccc1C(=O)N1CCC2(CC1)CC(c1cccc(C(F)(F)F)c1)=NO2	.	.	?	.	32µM*
Cc1cccc(C)c1NC(=O)Cn1ccn2nc(-c3ccc(F)cc3)c(CO)c2c1=O	i	0%	-16%	-4%	-16%
CCN(CC)C(=O)C[C@@H]1CCNC[C@@H]1Cc1cc(-c2ccccc2)on1	i	-1%[70.6 µM]	?	0%[88.5 µM]	?

High-throughput results from PubChem BioAssay.
